Experimental data published in PubChem BioAssay AID1779 (Sanford-Burnham Center for Chemical Genomics, 2009).
Screen size: about 290,000 compounds; about 160 (0.055%) were called active. Rule as the data show it: active = inhibition above about 50%; inactive = the rest. This excerpt belongs to a sample that is enriched for actives.

target: Tyrosine-protein phosphatase non-receptor type 22 (Homo sapiens) (UniProt Q9Y2R2); test: inhibitors of LYP phosphatase, biochemical, fluorescence intensity, uHTS (AID 1779); details: recombinant LYP phosphatase, at 11.5 µM, hits give high values;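 also: plate controls were vehicle with enzyme for no effect and no enzyme for full effect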
Sequence (Q9Y2R2 whole entry, looked up): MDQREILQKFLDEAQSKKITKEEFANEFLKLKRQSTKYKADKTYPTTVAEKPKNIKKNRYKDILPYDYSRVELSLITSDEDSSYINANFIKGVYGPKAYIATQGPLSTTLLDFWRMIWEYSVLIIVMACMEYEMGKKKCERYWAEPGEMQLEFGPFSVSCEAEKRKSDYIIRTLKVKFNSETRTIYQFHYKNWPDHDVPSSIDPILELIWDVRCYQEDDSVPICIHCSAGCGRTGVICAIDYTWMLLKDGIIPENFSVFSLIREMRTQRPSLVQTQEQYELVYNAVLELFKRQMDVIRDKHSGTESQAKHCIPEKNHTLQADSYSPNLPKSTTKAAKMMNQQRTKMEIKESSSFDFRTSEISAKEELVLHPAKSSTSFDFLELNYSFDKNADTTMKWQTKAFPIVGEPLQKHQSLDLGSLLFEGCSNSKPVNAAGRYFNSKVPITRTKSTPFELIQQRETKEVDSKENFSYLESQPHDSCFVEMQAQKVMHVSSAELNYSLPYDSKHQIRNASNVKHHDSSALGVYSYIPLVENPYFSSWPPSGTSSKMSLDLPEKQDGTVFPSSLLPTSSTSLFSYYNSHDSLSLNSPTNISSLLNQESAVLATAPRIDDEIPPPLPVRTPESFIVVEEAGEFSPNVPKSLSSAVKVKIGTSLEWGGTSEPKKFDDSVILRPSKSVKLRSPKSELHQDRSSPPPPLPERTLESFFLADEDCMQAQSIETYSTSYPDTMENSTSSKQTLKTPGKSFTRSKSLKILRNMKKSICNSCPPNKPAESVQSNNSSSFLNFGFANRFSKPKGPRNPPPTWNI

Row | Structure (SMILES) | inhibition
1 | COc1ccc(-c2cc(C(=O)NCCc3ccc(S(N)(=O)=O)cc3)c3ccccc3n2)cc1 | -2.5% (inactive)
2 | CCCc1nc2c(=O)n(C)c(=O)nc-2n(C)n1 | 79% (active)
3 | CC(C)N(C(=O)CSc1nc2ccccc2n1Cc1ccccc1F)C(C)C | 5.2% (inactive)
4 | CCCCOc1ccc(CN2CCCCC2)cc1 | 67.8% (active)
5 | CCCNC(=O)c1cccc(Cn2nc(C)c(Br)c2C)c1 | -5.3% (inactive)
6 | NC(=O)Nc1ccccc1C(=O)NCCc1ccccc1 | 65% (active)
7 | COC(=O)C(C(=O)NCC1CCCO1)C1CCCCCC1 (configuration not stated) | 86.6% (active)
8 | CCCN1C(=O)C(O)(CC(=O)c2ccc3c(c2)OCCO3)c2ccccc21 (configuration not stated) | 3.1% (inactive)
9 | COc1ccc(Cl)cc1NC(=S)N1CCCC1 | -2% (inactive)
10 | CC1=NN(C(=O)c2ccc(Cn3cc([N+](=O)[O-])cn3)cc2)C(O)(C(F)(F)F)C1 (configuration not stated) | -3.4% (inactive)
11 | COc1cc(/C=C2/NC(=O)NC2=O)cc(Br)c1OCc1cccc(C(=O)O)c1 | 4.5% (inactive)
12 | CN(C)S(=O)(=O)N1CCc2ccc(NC(=O)C3CCCO3)cc2C1 (configuration not stated) | -10.7% (inactive)
13 | COc1ccccc1CNC(=O)c1cc2sccc2n1C | -5.5% (inactive)
14 | CCC(C)n1c(C)nc2c(c1=O)c1nc3ccccc3nc1n2CCC1=CCCCC1 (configuration not stated) | 7.5% (inactive)
15 | CCOC(=O)c1ccc2c(c1)C1C=CCC1C(C(=O)O)N2 (configuration not stated) | 19.2% (inactive)
16 | N#C/C(=C\c1ccc(OCc2ccc(F)cc2)cc1)C(=O)Nc1cccc(C(=O)O)c1 | 5.5% (inactive)
17 | c1ccn(-c2ccc(-c3ccn[nH]3)cc2)c1 | -5.9% (inactive)
18 | c1ccc2c(CN3CCCCC3)csc2c1 | 68.1% (active)
19 | COc1ccc(N(CC(=O)NCCSC(C)(C)C)S(C)(=O)=O)c(OC)c1 | -6.6% (inactive)
20 | O=C(COC(=O)c1ccccc1F)c1ccc(-n2nncc2-c2ccco2)cc1 | -3.3% (inactive)
21 | CC(=O)c1ccc(N2CCN(C(=O)CCN3C(=S)NC(C)(C)CC3C)CC2)cc1 (configuration not stated) | 1% (inactive)
22 | O=S(=O)(c1ccc(Br)cc1)c1nc(-c2ccccc2)oc1NCCN1CCOCC1 | -4.8% (inactive)
23 | S=c1[nH]c(-c2ccc(Cl)cc2)cs1 | 74.6% (active)
24 | CC(Oc1ccc([N+](=O)[O-])cc1Cl)C(=O)Nc1ccc(C(N)=O)cc1 (configuration not stated) | -5.5% (inactive)
25 | Cc1ccccc1NC(=S)NC(NC(=O)c1ccccc1C)C(Cl)(Cl)Cl (configuration not stated) | -5.7% (inactive)
26 | CCOC(=O)c1ccc(N2C(=O)C3C(/C=C/c4ccccc4)OC4(C(=O)c5ccccc5C4=O)C3C2=O)cc1 (configuration not stated) | 7.3% (inactive)
27 | COc1ccc(CNC(=O)Cc2ccc(NC(=O)C3=C(C)OCCS3)cc2)cc1 | -1.9% (inactive)
